Source: PubChem
TDP43 rescue = rescues yeast growth from TDP-43 toxicity. TDP-43 expressing yeast growth rescue, BacTiter-Glo, 24 h. Potency, µM (series often up to 46.1 µM), most hits filed as activators. 410,000 compounds, 1.8% hits. AID 652104; note: nearly all actives have a fitted effect of over 50% in size
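Growth rescue of TDP-43-toxic yeast measured as ATP luminescence (BacTiter-Glo). Cells grown to mid-log in raffinose, induced in galactose at OD600=0.02, exposed to compound 24 hr at 30 deg C.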
FUS yeast rescue = suppressors of FUS proteinopathy in yeast; S. cerevisiae FUS-expressing, growth rescue, OD600, 24 h; Potency, µM (doses to about 76.6 µM), actives largely listed as activators; 390,000 compounds, 0.24% hits; AID 1347120; note: nearly all actives have a fitted effect of over 55% in size
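Compound concentration series was pinned onto galactose-induced FUS-expressing yeast seeded at OD 0.005. Plates sat 24hr at 30C; absorbance at 600 nm gave growth. DMSO served as background control.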
Mito fusion act = inhibitors of mitochondrial division or activators of mitochondrial fusion; 320,000 compounds, 0.23% hits; Potency, µM (highest dose often 46.1 µM), most hits filed as activators; S. cerevisiae fusion-defective mutant growth rescue, CellTiterGlo 48 h; note: nearly all actives have a fitted effect of over 45% in size
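Growth-rescue viability read-out: after 48 h at the non-permissive 37C in glycerol/ethanol YPEG, yeast mitochondrial fusion mutants are measured by CellTiterGlo luminescence; compounds (23 nl pinned per well) restoring growth score as division inhibitors or fusion activators.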
Abeta rescue = restores growth of yeast expressing A-beta42 peptide | yeast expressing A-beta42, growth rescue, OD600, 48 h; response scale: 0% DMSO, 100% iron-clioquinol control | Potency, µM (titrated, usually from 46.1 µM), usual class: activators | 410,000 compounds, 0.063% hits | AID 1347071; note: nearly all actives have a fitted effect of over 55% in size
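Yeast A-beta toxicity model in growth medium with pinned compounds, 48 h at 30 C; growth read as absorbance at 600 nm. Normalized to FeCl3/clioquinol equimolar mix (positive) and DMSO (negative).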
aSyn rescue = inhibitors of alpha-synuclein toxicity in yeast. Yeast expressing alpha-synuclein, growth rescue, BacTiter-Glo, 24 h. Potency, µM (titrated, usually from 46.1 µM), hits mostly activators. 370,000 compounds, 0.14% hits; note: nearly all actives have a fitted effect of over 65% in size
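Screening used galactose-induced yeast with toxic alpha-synuclein levels, exposed to compound for 24 hr at 30 deg C. Cell growth, read with BacTiter-Glo luminescence, gave the measured signal.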
A number is an active result; n = inactive; u = inconclusive; x = no result shown; [ ] = another dose, or the depositor's remark. In the library only some 2.2% were active in any assay of this set; here they are far more common. Calls come from the whole dose curve; as a rule, active = well fitted curve in the direction sought with a large enough effect; inconclusive = small, poorly fitted or top-dose-only effect, or another doubt; inactive = no such curve, though single readings can be large; an effect the other way counts as inactive or inconclusive.

SMILES	TDP43 rescue	FUS yeast rescue	Mito fusion act	Abeta rescue	aSyn rescue
COc1ccc(-n2nc(C(=O)NCC(=O)NCC3COc4ccccc4O3)c3ccccc3c2=O)c(OC)c1 (stereo unspecified)	n	n	n	n	n
CCCCOC(=O)c1ccc(Nc2ncnc3nc[nH]c23)cc1	n	n	n	n	n
COc1ccc(CNC(=O)CCC2N=C3c4ccccc4N=C(SCc4cccc(F)c4)N3C2=O)cc1 (stereo unspecified)	n	u	x	n	x
COC(=O)C(C)NC(=S)N1CCN(c2c(F)cc3c(=O)c(C(=O)O)cn(C4CC4)c3c2OC)CC1C (stereo unspecified)	u	32µM	n	n	n
COc1ccc(C(=O)N[C@H]2CC[C@@]34CCCN3C(=O)CCC[C@H]4[C@H]2C)cc1	x	n	x	x	x
Cc1ccc2nc(NCc3ccccc3)c(C=NCc3ccccc3)c(=O)n2c1	n	n	7.9µM	n	n
COC(=O)[C@]12C[C@H](CC(=O)NCC34CC5CC(CC(C5)C3)C4)C(=O)N(Cc3cccc4ccccc34)C1=C[C@H](C1CCCC1)O[C@@H]2C	x	n	x	x	x
CCc1ccc(NC(=S)N(CCCN2CCOCC2)Cc2ccccn2)cc1	n	n	n	n	n
CN(C1=C(NC(=O)c2ccccc2)C(=O)c2ccccc2C1=O)C1CCS(=O)(=O)C1 (stereo unspecified)	n	n	n	n	n
CCCN1CNc2c(c(=O)[nH]c(=S)n2CCc2cc(C)cc(C)c2)C1	x	x	x	x	n
O=C(CSc1nc2ccccc2n1Cc1cccc(F)c1)NCc1ccccc1	22µM	n	x	n	x
CC1(C)CC(=O)C2=C(C1)O[C@@]1(CCCCN3C(=O)c4ccccc4C3=O)Cc3cc(C#N)ccc3C2O1	x	x	n[9.22 µM]	x	x
O=C1CC(c2ccc(O)cc2)Oc2cc(O)cc(O)c21 (stereo unspecified)	n	n	n	n	n
COc1ccc(-c2cc(OC(=O)c3cccc(Cl)c3)c3c(C)oc(C)c3c(=O)c2)cc1OC	n	u	x	n	x
C#CCOCCOCCOCCNc1nc(N2CCN(C(=O)C(Cc3cc4ccccc4[nH]3)n3cc(C(N)C(C)CC)nn3)CC2)nc(N2CCN(C(=O)C(Cc3cc4ccccc4[nH]3)n3cc(C(N)C(C)CC)nn3)CC2)n1 (stereo unspecified)	n	u	n	n	n
Cc1ccc(NC(=O)Cn2nnc(C(=O)Nc3ccc(C)c(C)c3)c2N)cc1	n	22µM	n	n	n
O=C(NC(=S)Nc1ccccc1N1CCCC1)c1cccs1	u	n	n	11.2µM	n
ClCc1nc2ccccc2c2ccccc12	14.1µM	n	n	n	n
O=C(CSc1nccn1C1CCCC1)Nc1ccc(C(F)(F)F)cc1	n	n	x	n	x
COc1ccc(-c2oc3c(c2C#CC2(O)CCCCC2)C(OC(C)=O)CCC3)cc1 (stereo unspecified)	20µM	u	x	n	n
COc1ccc(OC)c(NC(=O)C2CCCN(S(=O)(=O)c3ccc4[nH]c(=O)ccc4c3)C2)c1 (stereo unspecified)	n	n	x	n	x
COc1ccc(N(C(=O)c2ccc(OC)c(OC)c2)S(=O)(=O)c2ccc(Cl)cc2)cc1	n	n	x	n	x
O=C(CCOc1ccccc1)N(Cc1cccnc1)c1nc2c(F)cccc2s1	n	n	x	n	x
CN(C1CCCCC1)S(=O)(=O)c1ccc(NC(=O)c2ccc(Br)o2)cc1	n	n	11µM	n	n
O=C(c1ccc2c(c1)OCCO2)C1CCN(C(=O)c2ccc(F)c(F)c2)CC1	11µM	n	n	n	n
SMILES	TDP43 rescue	FUS yeast rescue	Mito fusion act	Abeta rescue	aSyn rescue
CC(C)Cc1ccc(-c2cc(=O)[nH][nH]2)cc1	20µM	n	n	n	n
O=C(OC12CCCN(C1)/C(=C/c1ccncc1)C2)c1ccccc1 (stereo unspecified)	x	n	x	x	x
COc1ccc(CN2C(=O)NC3(CCCc4ccccc43)C2=O)cc1F (stereo unspecified)	11.2µM	n	n	n	n
COCCNC(=O)c1ccc2c(c1)N(Cc1c(F)cccc1Cl)C(=O)c1ccccc1S2	n	u	x	n	x
O=c1c2c3c(sc2nc2n1CCCS2)CCCC3	18µM	n	n	n	n
O=[N+]([O-])c1nn(-c2cccc(Cl)c2)n(O)c1=NCc1cccnc1	11µM	x	n	n	n
CN(Cc1ccccc1)/[N+]([O-])=N/Oc1ccc([N+](=O)[O-])cc1[N+](=O)[O-]	x	x	x	x	n
CCOc1ccc(C(C)NC(=S)NCc2ccc(Cl)cc2)cc1 (stereo unspecified)	n	n	n	u	n
CCOC(=O)CSc1nnc2c3ccccc3n(C)c2n1	12.6µM	n	n	n	n
Cc1c(C(=O)NCc2ccc3c(c2)OCO3)oc2ccccc12	15.8µM	n	u	n	n
COc1cc(NC(=O)c2cnc(NCc3ccccc3)nc2C)cc(OC)c1OC	n	n	n	n	n
Cc1ccc(NC(=O)CSCC(=O)N(C)CCOc2ccc(Cl)cc2)cc1	u	n	u	n	n
O=C(CCN1C(=O)c2ccccc2C1=O)N1CCN(c2ccccc2)CC1	n	n	n	n	n
O=c1cc(CNc2ccc(Br)cc2)nc2sccn12	20µM	x	n	n	u
O=C(C1CCN(S(=O)(=O)N2CCOCC2)CC1)N1CCN(c2ccc(F)cc2)CC1	n[0.397 µM]	n	35µM	n	n
COc1cccc(OC)c1-c1nn2c(-c3ccccc3Cl)nnc2s1	15.8µM	u	n	n	n
CCC(C)C(NC(=O)C1CCC(C)CC1)C(=O)NCc1ccco1 (stereo unspecified)	n	n	35µM	n	n
Clc1ccc2nc(-c3ccccc3)c(Cc3ccccc3)n2c1	n	n	x	n	n
Cc1ccccc1NC(=O)C1CCN(S(=O)(=O)c2ccccc2)CC1	n	n	n	n	x
CC(C)CNc1ncnc2oc(-c3ccco3)c(-c3ccco3)c12	x	x	x	x	n
O=C(N/N=C\c1c(O)ccc2ccccc12)c1cncc(Br)c1	n	n	n	u	20µM
O=C(/C=C/c1ccccc1)Nc1cccnc1Cl	7.9µM	n	n	n	n
O=C(CSc1ccc(Cl)cc1)N1N=CCC1c1ccccc1 (stereo unspecified)	13µM	n	n	n	n
O=[N+]([O-])c1cccc(NC(=S)N2CCCC2)c1	n	n	n	n	n
Cc1cccc(N(CC(=O)NCCSCc2ccc(Cl)cc2)S(C)(=O)=O)c1C	16µM	n	x	u	x
SMILES	TDP43 rescue	FUS yeast rescue	Mito fusion act	Abeta rescue	aSyn rescue
CCc1ccc(NS(=O)(=O)c2cc(-c3cnc(C4CC4)o3)ccc2C)cc1	u	u	x	n	x
CCCCn1c(SCC(=O)OCC)nc2c(sc(=S)n2-c2ccccc2OC)c1=O	12.6µM	n	n	n	n
CCOc1cc(-c2nc(-c3ccccc3)c(-c3cc([N+](=O)[O-])ccc3C)[nH]2)ccc1O	n	u	14µM	n	n
O=C(c1ccccc1)N1CCN(c2ncccn2)CC1	n	n	n	n	n
COC(=O)[C@]12C[C@H](CC(=O)NCc3ccc(OC)c(OC)c3)C(=O)N(Cc3ccco3)C1=C[C@H](C1CCCC1)O[C@@H]2C	x	n	x	x	x
COc1ccccc1CNC(=O)CN1C(=O)COc2ccc(S(=O)(=O)N3CCC(C)CC3)cc21	n	n	x	n	n
NC(=O)[C@@H]1CC2(CC(c3cccc(NC(=O)COc4ccc(Cl)cc4)c3)=NO2)CN1C(=O)c1ccccc1 (stereo partly specified)	n	n	n	n	n
N#Cc1cc(NCC2CCCO2)c([N+](=O)[O-])cc1C#N (stereo unspecified)	n	x	n	n	n
